A selection: hits, their analogues and other compounds. The true share with any hit is near 19%.
IL1B secr inh: inflammasome signaling inhibition, IL-1 beta readout; activity change, % at 57.5 µM; AID 743279; THP-1 LPS/ATP IL-1B secretion, AlphaLISA, 16 h; stronger effect = lower value; 4.7% of 360,000 active; in the data active = activity change below about -50%; inconclusive = mostly about -30% to -49%
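Secreted IL-1B measured by AlphaLISA bead assay after 16 h compound exposure of THP-1 cells; compounds (final up to 57.5 uM) added 1 h before LPS (250 ng/mL) and ATP (1.25 mM) stimulation; lower signal means less secretion.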
HT1080 IDH1KD tx: HT-1080 IDH1 knockdown cell toxicity (counter line); HT-1080 IDH1 knockdown viability, ATP luminescence, 48 h; Potency, µM (series often up to 46.1 µM), for inactives: at the highest dose activity, negative = toxicity, most hits filed as cytotoxic; 2% of 360,000 active; AID 686971;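 also: potency is read from the fitted curve at half-maximal effect; 0% = DMSO wells and -100% = cell-free medium wells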
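Cytotoxicity counter-line: IDH1KD HT-1080, 48 h, CellTiter-Glo. Curves classed by r2, magnitude and activity.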
DT40 TDP1 no CPT: qHTS for Inhibitors of human tyrosyl-DNA phosphodiesterase 1 (TDP1): qHTS in cells in absence of CPT; DT40 Tdp1-/- hTDP1 cells, no CPT, ATP luminescence, 48 h; AID 686978, 2013; 15% of 420,000 active; Potency, µM (doses to about 46.2 µM), without a hit: at the top dose activity change, negative = growth inhibition, usual class: inhibitors; also: potency is read from the fitted curve at half-maximal effect; nearly all actives have a fitted effect of over 55% in size
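Readout: luminescence from CellTiter-Glo after 30 min in the dark at RT. Cells: DT40 Tdp1-/- with stable hTDP1, 400/well. Exposure: compounds alone, ≥48 hr, 37 °C.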
DT40 TDP1 CPT: DT40-hTDP1 cell growth loss with CPT | chicken DT40 Tdp1-/-;hTDP1 cells + 20 nM CPT, ATP luminescence, 48 h | Potency, µM (titrated, usually from 46.2 µM), for inactives: top-dose activity change, negative = growth inhibition, hits mostly inhibitors | 12% of 420,000 active; also: potency is read from the fitted curve at half-maximal effect; nearly all actives have a fitted effect of over 55% in size
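Chicken DT40 Tdp1-/- cells complemented with human TDP1, 400 cells/well, exposed to compounds plus 20 nM camptothecin for at least 48 h at 37 C; viability read as ATP content by CellTiter-Glo luminescence.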
HT1080NT lethal: kills 2HG-producing HT-1080-NT fibrosarcoma cells; HT-1080-NT fibrosarcoma viability, CellTiter-Glo ATP luminescence, 48 h; Potency, µM (top dose mostly 46.1 µM), for inactives: at the highest dose activity, negative = less viability, usual class: cytotoxic; 1.6% of 360,000 active; AID 686970;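 also: NT is the 2HG producing partner of a matched IDH1 knockdown line; potency is read from the fitted curve at half-maximal effect; 0% = DMSO-treated cells and -100% = media-only wells without cells; nearly all actives have a fitted effect of over 55% in size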
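Luminescent CellTiter-Glo readout after 48 hours of compound exposure at 37 degrees C defined viability of HT-1080-NT cells. Activity was normalized to DMSO wells and cell-free media wells; concentration-response curves were fitted and assigned curve classes.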
An asterisk follows results filed as active; ? = inconclusive; · = no result shown; [ ] = dose if it differs, or a comment. Unless noted, calls follow the shape of the dose curve; as a rule, active = well fitted curve in the direction sought with a large enough effect; inconclusive = small, poorly fitted or top-dose-only effect, or another doubt; inactive = no such curve, though single readings can be large; an effect the other way counts as inactive or inconclusive. Unless noted, % is scaled to controls: 0 for no effect and ±100 for the full control effect.

SMILES	IL1B secr inh	HT1080 IDH1KD tx	DT40 TDP1 no CPT	DT40 TDP1 CPT	HT1080NT lethal
O=C(NCc1ccc(F)cc1)N1[C@H]2CC[C@@H]1C=C(c1ccc(F)cc1OCc1ccccc1)C2	7.8	6.5%	7.31µM*	?	-0.8%
Cc1ccc(N2CC(C(=O)N3CCN(Cc4ccc5c(c4)OCO5)CC3)CC2=O)cc1 (stereo unspecified)	6.4	-8.8%	?	5.0%	-9.6%
CCOC(=O)C(=O)Nc1nccs1	14.9	8.8%	0.1%	-4.4%	-2.8%
Cc1ccc(C)c(NC2=NC3(CCCCC3)N=C(N)N2)c1	-24.6	0.2%	-20.0%	-11.1%	1.9%
CCN(CC)c1ccc(C(=O)N/N=C(\C)c2ccc(O)cc2)cc1	-5.6	?	?	-24.2%	?
Cc1ccc(Cn2nnc3c(=O)[nH]c(C4CCCN(C(=O)Nc5ccc(F)cc5)C4)nc32)cc1 (stereo unspecified)	8.7	-13.3%	18.4µM*	?	-1.5%
CC1CCN(C(=S)Nc2cccc(S(=O)(=O)N(C)C)c2)CC1	5.3	3.6%	?	?	5.2%
CCOC(=O)c1cc(C#N)c(Nc2ccc(C)cc2)nc1C(F)(F)F	17.5	-15.9%	?	-27.0%	1.8%
O=C(NC(=S)NNC(=O)c1cnccn1)c1ccc(Cl)cc1	19.9	?	?	8.2µM*	-17.6%
CC(C)c1ccc(NC(=O)c2ccc3c(c2)C(=O)N(Cc2cccnc2)C3=O)cc1	30.7	?	-14.7%	-8.2%	?
O=C(c1cc(Cl)nc2ccccc12)N(Cc1nnc(-c2ccc(Cl)cc2)o1)C1CC1	-4.5	-1.3%	16.4µM*	11.6µM*	-8.5%
CCc1cc2c(CN(C)Cc3ccccc3F)cc(=O)oc2cc1O	12.9	?	14.6µM*	?	?
COc1ccc(NC(=O)CSCC(=O)N2CCN(C(=O)c3ccco3)CC2)cc1	0.8	-1.0%	12.1%	-23.3%	-2.2%[9.24 µM]
Fc1cccc(Cc2c(-c3ccccc3)nc3ccc(Cl)cn23)c1	15.9	-22.3%	?	?	?
CC1Cc2ccccc2N1C(=S)Nc1cccc(S(=O)(=O)N(C)C)c1 (stereo unspecified)	13.9	-16.2%	?	16.4µM*	-1.2%
Oc1ccc(Cl)cc1/C=C/c1ccc2cccc(O)c2n1	5.6	20.6µM*	25.9µM*	?	?
COC(=O)C1=CN(CCOC23CC4CC(CC(C4)C2)C3)C=C(C(=O)OC)C1c1ccsc1	-27.0	?	11.6µM*	?	?
Cc1ccc(C)c(OCC(=O)Nc2ccc(S(=O)(=O)Nc3onc(C)c3C)cc2)c1C	·	·	-18.2%	-23.9%	·
C/C(=N\NC(N)=S)c1ccc(-n2ccnc2)cc1	0.0	-0.7%	-11.5%	0.6%	-1.7%
COc1cc(NC(=O)CC(C)S(=O)(=O)c2ccc3c(c2)CCN3C(C)=O)cc(OC)c1OC (stereo unspecified)	·	·	-12.6%	-15.3%	·
COc1ccc(C(C(=O)NCc2ccccc2)N(C(=O)c2snc(C(N)=O)c2N)C2CCCC2)cc1 (stereo unspecified)	-4.7	-0.5%	-5.7%	6.1%	-0.6%
CC(=O)c1ccsc1-c1c(C)cc2oc(=O)cc(-c3ccccc3)c2c1C	1.7	-11.0%	?	?	-7.1%
COc1cc(OC)c(NC(=O)C(CC(C)C)N2Cc3ccccc3C2=O)cc1Cl (stereo unspecified)	·	·	?	14.6µM*	·
CC(C)CCNC(=O)CCCCn1c(=O)[nH]c2ccsc2c1=O	11.0	0.9%	-4.9%	-19.8%	0.0%
Oc1ccc(-c2cn3c(n2)SCC3)cc1O	70.3	-24.3%	23.1µM*	?	?
SMILES	IL1B secr inh	HT1080 IDH1KD tx	DT40 TDP1 no CPT	DT40 TDP1 CPT	HT1080NT lethal
CCC(C)n1c(SCC(=O)Nc2cc(C(C)(C)C)nn2-c2ccccc2)nc2ccccc2c1=O (stereo unspecified)	-28.5	-22.1%	25.9µM*	?	-23.0%
CCOc1ccc(NC(=O)Cn2c(=O)n(Cc3ccc(C(=O)NCc4ccc(C)cc4)cc3)c(=O)c3ccccc32)cc1	·	·	14.6µM*	16.4µM*	·
CC(C)(C)[C@@H]1COC(=O)[C@H](Cc2ccc(F)cc2)C/C=C\C[C@H](CC(=O)N(CCO)Cc2ccccc2)C(=O)N1	-16.0	-8.5%	20.6µM*	13µM*	-14.1%
CC(C)CC(=O)Nc1ccc2nc(SCC(=O)N3CCc4ccccc43)sc2c1	·	·	2.91µM*	5.17µM*	·
Cc1cc(OCC(=O)OCC(=O)NCCN2C(=O)CSC2=O)ccc1Cl	3.0	5.1%	0.2%	4.4%	2.1%
CC(=O)Nc1cc(-c2cccc(CO)c2)cn2c(-c3ccc(C(C)=O)cc3)cnc12	-28.7	5.3%	20.6µM*	?	-25.6%
CC(C)n1c(NCc2cc(Cl)ccc2O)nc2ccccc21	-11.5	0.1%	18.4µM*	?	-0.9%
CN1CCN(c2ccc(S(=O)(=O)N3CCCCC3)cc2NC(=O)/C=C/c2ccc(OC(F)F)cc2)CC1	-79.6*	?	-85.7%	?	?
CN(C(=O)Cn1cnc2onc(-c3ccc(F)cc3)c2c1=O)c1ccccc1Cl	·	·	?	20.6µM*	·
CCOc1ccc2oc(C(=O)N(Cc3nnc(-c4ccccc4Cl)o3)C3CC3)c(C)c2c1	-4.4	4.4%	23.1µM*	?	3.2%
COc1cccc(NC(=O)CCc2c(C)nc3ncnn3c2C)c1	·	·	-5.5%	13.0%	·
Cc1[nH]c2ccc(F)cc2c1CCN(Cc1cccnc1)C(=S)Nc1ccccc1	-11.4	-1.1%	?	-18.1%	-8.4%
O=C(Cn1c(=O)oc2cc(S(=O)(=O)N3CCCC3)ccc21)NC1CCCCC1	-20.9	-1.2%	-27.6%	-3.1%	-0.1%
O=C(CC1SC(=Nc2ccccc2)N(CCc2c[nH]c3ccccc23)C1=O)Nc1ccccc1F (stereo unspecified)	-80.2*	20.6µM*	?	?	?
CN[C@H]1C[C@@H](c2ccccc2)N(C(C)=O)C[C@H]1CO	4.2	7.8%	3.2%	?	-4.3%
